These results are taken from the supplement of paper PMC5919970.

Where a name gives a salt, the structure may show the parent alone. In all, about 2,000 compounds were measured (“fractional viability relative to vehicle”: median about 0.91, lowest 2% from about 0.045 on). The sample as a whole holds a higher share of the lowest values than the screen did.

In this test the test system is TYKNU. The test can be described thus: fractional viability relative to vehicle; TYKNU is a high-grade serous ovarian cancer line; higher = less growth inhibition. The settings on record: 72 h. Put shortly: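 TYKNU control cells or lentiCRISPRv2 knockout derivatives were seeded at 500 cells per well into drug-stamped 384-well plates holding a ~2100-compound library at 2 or 10 μM, in duplicate. Cells were grown at 37 °C in 5% CO2 in RPMI 1640 with 10% FBS, and drug treatment lasted 72 h. Viability was read by Cell Titer Glo luminescence. Duplicate treatment wells were averaged and normalised to duplicate control wells from the same plate position.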

The mark [1] stands for this setting: 2uM, genotype: DNM1L knockout (sgDNM1L #1).
[2] abbreviates: 2uM, genotype: sgCTRLA1 (non-targeting control).
The mark [3] stands for this setting: 10uM, genotype: DNM1L knockout (sgDNM1L #1).
The mark [4] stands for this setting: 10uM, genotype: sgCTRLA1 (non-targeting control).

The compound `Cn1c(=O)cc(N2CCC[C@@H](N)C2)n(Cc2ccccc2C#N)c1=O` [Alogliptin] came in with a fractional viability under setting [1] of 0.928, a fractional viability under setting [2] of 0.995, a fractional viability under setting [3] of 0.894 and a fractional viability under setting [4] of 1.03.

Take `Cc1ncc([N+](=O)[O-])n1CC(O)CCl` (stereo not given) [Ornidazole]: the fractional viability was 1.42 under setting [1], 1.24 under setting [2], 1.25 under setting [3] and 1.37 under setting [4].

With `O=C(N/N=C/c1ccc([N+](=O)[O-])o1)c1ccc(O)cc1` [Nifuroxazide], the fractional viability was determined as 0.378 under setting [1], 1.1 under setting [2], 0.0463 under setting [3] and 0.0163 under setting [4].

Consider `CCOC(=O)c1ccc(N2NC(=O)C(=Cc3ccc([N+](=O)[O-])o3)C2=O)cc1`, for which the fractional viability by setting is: under setting [1], 0.944; under setting [2], 1.26; under setting [3], 0.872; under setting [4], 1.02.

For the compound `NC(=O)N/N=C/c1ccc([N+](=O)[O-])o1` [Nitrofural], the fractional viability under setting [1] came out at 1.34, the fractional viability under setting [2] came out at 1.13, the fractional viability under setting [3] was determined as 1.26 and the fractional viability under setting [4] amounted to 1.2.

Turning to `CN(C)c1ccc(C(=C2C=CC(=[N+](C)C)C=C2)c2ccc(N(C)C)cc2)cc1` [Crystal Violet], the fractional viability was determined as 0.133 under setting [1], 0.121 under setting [2], 0.0375 under setting [3] and 0.0133 under setting [4].

As for `O=c1[nH]c(=O)n(C2CC(O)C(CO)O2)cc1Br` (stereo not given) [Bromodeoxyuridine (BrdU)], the fractional viability came to 0.823 under setting [1], 0.962 under setting [2], 0.859 under setting [3] and 0.64 under setting [4].

Regarding `Cc1nc(-c2cccnc2)sc1C(=O)Nc1ccccc1-c1cn2c(CN3CCOCC3)csc2n1`, the fractional viability under setting [1] worked out at 0.821, the fractional viability under setting [2] was 0.932, the fractional viability under setting [3] was 0.858 and the fractional viability under setting [4] was 0.78.

As for `O=C(Nc1ccccc1-c1cn2c(CN3CCNCC3)csc2n1)c1cnc2ccccc2n1`, the fractional viability reads like this: under setting [1], 0.608; under setting [2], 0.845; under setting [3], 0.0197; under setting [4], 0.00961.

For the compound `Cn1c2ccccc2c2c3c(c4c5ccccc5n(CCC#N)c4c21)CNC3=O`, the fractional viability was found to be 0.64 under setting [1], 1.01 under setting [2], 0.671 under setting [3] and 0.79 under setting [4].

On to `Cn1cncc1[C@@](N)(c1ccc(Cl)cc1)c1ccc2c(c1)c(-c1cccc(Cl)c1)cc(=O)n2C` [Tipifarnib], for which the fractional viability is 0.472 under setting [1], 0.64 under setting [2], 0.272 under setting [3] and 0.366 under setting [4].

For `Cc1nnc(C(C)C)n1C1C[C@H]2CC[C@@H](C1)N2CC[C@H](NC(=O)C1CCC(F)(F)CC1)c1ccccc1` (stereo in doubt) [Maraviroc], the fractional viability runs as follows: under setting [1], 0.973; under setting [2], 1.15; under setting [3], 0.873; under setting [4], 1.03.

Regarding `Cc1cc(-c2ncc(CC(=O)Nc3ccc(-c4cnccn4)cn3)cc2C)ccn1`, the fractional viability by setting is: under setting [1], 0.863; under setting [2], 1.1; under setting [3], 0.665; under setting [4], 0.746.

Consider `CC(C)c1onc(-c2c(Cl)cccc2Cl)c1COc1ccc(/C=C/c2cccc(C(=O)O)c2)c(Cl)c1`, for which the fractional viability was found to be 0.953 under setting [1], 1.1 under setting [2], 0.781 under setting [3] and 1.09 under setting [4].

In the case of `c1ccc(Cn2c(-c3ccc(OC[C@H](C4CCNCC4)n4c(-c5ccccc5)nc5ccccc54)cc3)nc3ccccc32)cc1` [Deltarasin], the fractional viability was determined as 0.887 under setting [1], 0.966 under setting [2], 0.0145 under setting [3] and 0.0132 under setting [4].

As for `c1cc(-c2cnn3cc(-c4ccc(OCCN5CCCCC5)cc4)cnc23)ccn1` [Dorsomorphin (Compound C)], the fractional viability came to 0.845 under setting [1], 0.916 under setting [2], 0.552 under setting [3] and 0.503 under setting [4].

As to `C/C(=N\NC(=S)N1CCC1)c1ccccn1`, the fractional viability worked out at 0.171 under setting [1], 0.137 under setting [2], 0.225 under setting [3] and 0.167 under setting [4].

For the compound `Fc1ccc2[nH]ccc2c1-c1nc(N2CCOCC2)c2sc(CN3CCN(CC4CC4)CC3)cc2n1`, the fractional viability reads like this: under setting [1], 0.883; under setting [2], 0.947; under setting [3], 0.634; under setting [4], 0.711.

Turning to `O=C(NC1CCN(CCCCC2(C(=O)NCC(F)(F)F)c3ccccc3-c3ccccc32)CC1)c1ccccc1-c1ccc(C(F)(F)F)cc1` [Lomitapide Mesylate], the fractional viability by setting is: under setting [1], 0.573; under setting [2], 0.79; under setting [3], 0.0435; under setting [4], 0.0328.

With `O=C1c2ccccc2C(=O)c2c1ccc(O)c2O` [Alizarin], the fractional viability is, setting by setting: under setting [1], 0.834; under setting [2], 1.1; under setting [3], 0.8; under setting [4], 1.06.

In turn, `O=C(O)c1cc(=O)c2ccccc2o1` [Chromocarb] came in with a fractional viability under setting [1] of 0.948, a fractional viability under setting [2] of 1.07, a fractional viability under setting [3] of 0.923 and a fractional viability under setting [4] of 1.05.

With `CC(=O)c1cc2c(o1)C(=O)c1ccccc1C2=O` [Napabucasin], the fractional viability is, setting by setting: under setting [1], 0.0305; under setting [2], 0.0196; under setting [3], 0.018; under setting [4], 0.0135.

Compound `Cc1ccc(NC(=O)c2cccc(C(C)(C)C#N)c2)cc1Nc1ccc2ncn(C)c(=O)c2c1` registered a fractional viability under setting [1] of 0.244, a fractional viability under setting [2] of 0.283, a fractional viability under setting [3] of 0.27 and a fractional viability under setting [4] of 0.31.

For the compound `CCNC(=O)C#Cc1ccc2c(C(=Nc3ccc(CN(C)C)cc3)c3ccccc3)c(O)[nH]c2c1`, the fractional viability reads like this: under setting [1], 0.122; under setting [2], 0.0962; under setting [3], 0.0494; under setting [4], 0.0319.

The compound `CN(C)Cc1cccc(N=C(c2ccccc2)c2c(O)[nH]c3cc(C(=O)N(C)C)ccc23)c1` had a fractional viability under setting [1] of 1.01, a fractional viability under setting [2] of 0.843, a fractional viability under setting [3] of 0.588 and a fractional viability under setting [4] of 0.574.

Take `O=C([C@@H](Cc1cccc(C(F)(F)F)c1)NS(=O)(=O)c1cc(F)c2c(c1)CCNC2)N1CCCC1`: the fractional viability reads like this: under setting [1], 0.927; under setting [2], 1.04; under setting [3], 0.863; under setting [4], 0.888.

With `CC(C)CCNC(=O)[C@H](CC(C)C)NC(=O)[C@H]1O[C@@H]1C(=O)O` [Loxistatin Acid (E-64C)], the fractional viability was determined as 0.865 under setting [1], 0.938 under setting [2], 0.959 under setting [3] and 0.802 under setting [4].

For `CCCCC(=O)N(Cc1ccc(-c2ccccc2-c2nnn[nH]2)cc1)[C@H](C(=O)O)C(C)C.CCOC(=O)[C@H](C)C[C@@H](Cc1ccc(-c2ccccc2)cc1)NC(=O)CCC(=O)O`, the fractional viability turned out to be 0.864 under setting [1], 0.941 under setting [2], 0.769 under setting [3] and 0.732 under setting [4].

Consider `CN1CCN(S(=O)(=O)c2ccc(-c3cnc(N)c(C(=O)Nc4cccnc4)n3)cc2)CC1`, for which the fractional viability was 0.731 under setting [1], 1.08 under setting [2], 0.346 under setting [3] and 0.474 under setting [4].

With `O=C(O)C(Cc1ccccc1[N+](=O)[O-])=NNc1nc(-c2ccc(Cl)c(Cl)c2)cs1` (mixture of isomers), the fractional viability is 0.727 under setting [1], 0.775 under setting [2], 0.717 under setting [3] and 0.573 under setting [4].
